D1 agonist = human D1 receptor agonism. P21728. HEK293 T-REx D1 cells, calcium flux, agonist mode. activation, % at 2 µM. 360,000 tested, 1% active
Target sequence (P21728 whole entry, looked up): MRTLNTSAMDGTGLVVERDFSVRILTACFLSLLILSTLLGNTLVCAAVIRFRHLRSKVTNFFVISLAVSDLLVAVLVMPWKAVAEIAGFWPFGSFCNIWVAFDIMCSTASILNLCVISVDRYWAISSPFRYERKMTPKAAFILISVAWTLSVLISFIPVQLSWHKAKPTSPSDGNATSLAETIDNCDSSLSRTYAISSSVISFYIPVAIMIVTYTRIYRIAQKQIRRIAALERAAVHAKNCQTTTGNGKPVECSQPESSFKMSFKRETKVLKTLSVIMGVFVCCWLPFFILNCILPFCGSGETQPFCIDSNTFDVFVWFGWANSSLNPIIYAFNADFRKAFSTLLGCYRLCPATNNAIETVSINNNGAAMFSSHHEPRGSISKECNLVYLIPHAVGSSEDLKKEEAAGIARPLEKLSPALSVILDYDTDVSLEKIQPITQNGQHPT
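Tetracycline-induced HEK293 TREx D1 cells, force-coupled to calcium signalling, were dye-loaded with a no-wash calcium kit. Compound was pin-added after a 10 s baseline. Fluorescence was read kinetically at 1 cycle/s for 180 s, with calcium rises flagged as agonism.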
TRHR PAM = TRH receptor (human) allosteric enhancement; 360,000 tested, 0.66% active; enhancement, % at 2 µM; P34981; TRHR cells, fluo-8 calcium fluorescence, EC20 TRH enhancement; in the data active = enhancement above about 30%
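TRHR-expressing cells loaded with fluo-8 calcium dye were read kinetically (ex 480/em 530) during compound addition, then stimulated with an EC20 of TRH (10 nM final). Enhancement of the Gq-mediated intracellular calcium response was scored.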
TRHR ag = activates the human TRH receptor | AID 493084 | activation, % at 2 µM | 360,000 tested, 0.18% active | P34981 | TRHR cells, calcium flux fluo-8, FDSS agonist mode
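Read-out: compound-evoked intracellular calcium rise in TRHR cells, fluo-8 dye, kinetic FDSS fluorescence at 1 s/cycle following a 10-cycle baseline. Cells cultured overnight before dye loading (30 min–1.5 h, RT).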
D1 antag = blocks dopamine activation of the human D1 receptor | P21728 | HEK293 TREx D1 cells, calcium flux, dopamine EC80; stronger effect = lower value | activity change, negative = inhibition, % at 10 µM | 360,000 tested, 3.2% active | AID 504652; in the data active = activity change below about -30%
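Tetracycline-induced HEK293 T-REx cells with force-coupled D1 receptor were loaded with a no-wash calcium dye. Compound was added after a 10 s baseline and read kinetically for 180 s; EC80 dopamine was then added and calcium flux followed another 180 s.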
D1 PAM = human D1 dopamine receptor positive modulation; AID 504651; potentiation, % at 10 µM; P21728; HEK293 TREx D1 cells, calcium flux, dopamine EC20 potentiation; 360,000 tested, 0.036% active; in the data active = potentiation above about 30%
Large screens that a line does not name were inactive. Sampled rows, rich in hits. Any-hit rate of the full collection: about 4.7%. Rule as the data show it, unless noted: active = activation above about 30%; inactive = the rest.

CN(CC(=O)Nc1ccc(OC(F)(F)F)cc1)C1CCCCC1	none
O=C(Oc1ccc(Cl)cc1)c1ccc(COC(=O)c2cnccn2)cc1	D1 antag -30.7
COC(=O)CN1C(=S)N(c2ccc(Cl)cc2)C(=O)C1CC(=O)Nc1ccccc1 (stereo not drawn)	D1 antag -32
CCN1C(=O)[C@H]2[C@@H](c3ccc(-c4ccc(F)cc4)cc3)N3CCCC[C@@]3(C(=O)OC)[C@H]2C1=O	none
CCc1nnc(SCC(=O)N(C)c2ccccc2)c2cc3sccc3n12	none
OCc1ccccc1OCCCOc1cccc2cccnc12	D1 antag -31
O=c1c(O)c(-c2cccs2)oc2ccccc12	D1 agonist 252, TRHR ag 107
O=C(O)Cc1sc(Nc2ccccc2)nc1-c1ccccc1	none
Cc1nn(CC(=O)NCC(C)c2ccccc2)c(=O)c2cc3ccccc3n12 (stereo not drawn)	none
O=C(c1cccs1)N1CCN(c2nc3ccccc3s2)CC1	D1 antag -37
Cc1cc(C)cc(C(=O)OCC(=O)N2CCCC2)c1	none
COc1ccc(CCC(=O)OCC(=O)NCc2ccc3c(c2)OCO3)cc1	none (no result: D1 PAM)
COC(=O)c1ccc(NC2CC(=O)N(c3ccccc3C)C2=O)cc1 (stereo not drawn)	D1 antag -33
CC(=O)Nc1cc(C(=O)O)ccc1S(=O)(=O)c1ccc(C)cc1	none
COc1ccccc1OCc1ccc(C(=O)Nc2ccc(Cl)cn2)o1	D1 antag -36
Cc1cc(C)c(NC(=O)CSc2nnc3[nH]c(=O)cc(C)n23)c(C)c1	none (no result: D1 antag)
COc1ccccc1-c1cc2nc(C)c(CCC(=O)NCc3cccc(Cl)c3)c(C)n2n1	none
Cc1ccc(OCC(=O)NNC(=S)NC(=O)C(C)(C)C)c(Br)c1	D1 agonist 82
CN(Cc1ccc(C#CCCO)cc1)CC1CCCN(CCc2ccc(Cl)cc2)C1 (stereo not drawn)	D1 antag -38
O=C(N/N=C/c1ccc(Br)s1)c1ccco1	none
CCOC(=O)c1c(C)sc(-c2c(-c3ccccc3)[nH]c3[nH]c(=O)[nH]c(=O)c23)c1O	D1 agonist 39
Cc1ccc(/C=C/c2nc3ccccc3c(=O)[nH]2)cc1	D1 antag -39.6
COc1ccccc1CCNC(=O)Cn1ccc2cc(S(=O)(=O)N3CCCC3)ccc21	D1 antag -30.8
CNCCCOc1ccc(C(C)(C)c2ccccc2)cc1	D1 agonist 53
Cn1cccc1-c1cc2n(n1)CCC(=O)N2CC(=O)Nc1ccc(F)cc1Cl	none
CN1CCc2c(sc(NC(=O)c3cc(Cl)sc3Cl)c2C(N)=O)C1	D1 antag -32
O=C(NCc1nnc(SCC(=O)N2CCCC2)o1)c1c(F)cccc1F	none
Cc1ccc(N/N=C(\C#N)C(=O)c2ccsc2)cc1	D1 antag -47
O=C1CCCc2cc(S(=O)(=O)NCC3CCC(C(=O)Nc4ccccc4F)CC3)ccc2N1 (stereo not drawn)	none
CNCCCC1Sc2ccccc2Oc2ccccc21 (stereo not drawn)	D1 antag -42
CCOc1ccc(NC(=O)N2CCN(S(=O)(=O)c3ccc4c(ccn4C)c3)CC2)cc1	none
COc1ccc(CCNC(=O)C2CCC(=O)N2CCc2ccccc2)cc1OC (stereo not drawn)	D1 antag -32
Cc1ccc(NC(=O)c2cc(S(=O)(=O)N(C)C)ccc2N2CCCC2)cc1F	none
CCOc1ccc(CCNC(=O)Cn2nc(-c3ccc(C)cc3)ccc2=O)cc1OCC	none
O=C(O)c1ccc(NS(=O)(=O)c2ccc3c(c2)C2C=CCC2C(c2ccccc2F)N3)cc1 (stereo not drawn)	D1 antag -35
COc1cc(C(=O)O)ccc1OCc1c(C)noc1C	none (no result: D1 antag)
CCc1ccc(NC(=O)CC2C(=O)OCCN2CC)cc1 (stereo not drawn)	D1 antag -75
Cc1ccc2nc(NS(=O)(=O)c3ccc(Cl)cc3)c(Nc3ccc(C(=O)O)cc3)nc2c1	none
O=C(COC(=O)c1ccccc1Cl)Nc1nccs1	D1 agonist 45
CC(C)Oc1cccc(C(=O)Nc2ccc(-c3nc4cc(Cl)cc(Cl)c4o3)cc2)c1	none
